Test results taken from PubChem BioAssay (NCI).
This is part of a sample that, as a whole, favours compounds with a hit. Of some 83,000 tested, about 20% had one in any assay.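 The endpoint reported here, percent growth, reads 100 for growth as untreated, 0 for no net growth and -100 for all cells dead.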 Active and inactive are the calls of the source.

System: MDA-MB-435 melanoma
Assay: NCI-60 one-dose screen, 48 h (100 = growth as untreated, 0 = no growth, -100 = all killed)
Settings: 10 µM unless noted
Experimental: Growth inhibition of the MDA-MB-435 human Melanoma tumor cell line is measured as a screen for anti-cancer activity. Cells are grown in 96 well plates and exposed to the test compound for 48 hours. Compounds are tested at a single concentration, which is 10^-5 M for most compounds. The reported endpoint is percent growth (GI% or GIPRCNT), where numbers from 0 - 100% represent growth inhibition, and numbers from -100% - 0 represent cell death. For example, a value of 40 represents 60% growth inhibition. A value of 0 means no net growth occurred over the course of the experiment. A value of -40 indicates 40% of cells at the beginning of the experiment died by the end of the experiment. A value of -100 means all cells are dead at the end of the experiment.
NCI-60 Human Tumor Cell Lines Screen was performed using the standard one-dose NCI protocol, which is described in more detail at https://dtp.cancer.gov/discovery_development/nci-60/default.htm.
Compounds with GIPRCNT values below 10 were considered active. Activity score was based on GIPRCNT using the following formula: […]
Score is 0 for GIPRCNT values of 100 or above, 50 for GIPRCNT values of 0, and 100 for GIPRCNT values of -100.

SMILES	growth
CCCCN1CCCCn2c1nc1c2c(=O)n(C)c(=O)n1C	107% (inactive)
COC(=O)[C@]12CC[C@@H](C(C)=O)[C@@H]1[C@H]1CC[C@@H]3[C@@]4(C)C/C(=C/c5cccnc5)C(=O)C(C)(C)[C@@H]4CC[C@@]3(C)[C@]1(C)CC2	72.6% (inactive)
Nc1c(C(=O)Nc2c(Cl)cccc2Cl)sc2nc3c(cc12)CCCC3	5.24% (active)
O=C(NO)c1ccc(Cn2c(=O)n(-c3ccccc3)c(=O)c3ccccc32)cc1	-64.2% (active)
COC(=O)[C@]12CC[C@@H](C)[C@H](C)[C@@H]1C1=CC[C@@H]3[C@@](C)(CC#N)C4=C(C[C@@]3(C)[C@]1(C)CC2)OC[C@]4(C)C=O	3.05% (active)
O=P(O)(c1ccccc1)c1ccccc1I	104% (inactive)
C/C(=N\Nc1cc(C)c2ccccc2n1)c1ccccn1	-90.9% (active)
COc1ccc(C2(Cl)c3ccccc3N(c3ccccc3)c3ccccc32)cc1	-60.9% (active)
C=C1C(=O)O[C@H]2[C@H]1CC/C(COC(=O)N[C@H](Cc1c[nH]c3ccccc13)C(=O)OC)=C\CC[C@@]1(C)O[C@@H]21	54.8% (inactive)
COc1ccc(CCN2C(=O)C(C)(C)SC2=S)cc1OC	99.2% (inactive)
C=C(C)[C@@H]1CC[C@]2(C=O)CC[C@]3(C)[C@H](CC[C@@H]4[C@@]5(C)C/C(=C/c6cccnc6)C(=O)C(C)(C)[C@@H]5CC[C@]43C)[C@@H]12	95.3% (inactive)
CCc1nnc(NC(=O)c2ccoc2COc2ccccc2)s1	-26.1% (active)
COC(=O)[C@]12CC[C@@H](C)[C@H](C)[C@@H]1C1=CC[C@@H]3[C@@]4(C)CC(=O)[C@H](OC(=O)c5ccco5)[C@@]5(C)COC(=C45)C[C@@]3(C)[C@]1(C)CC2	21.4% (inactive)
COc1ccc(/C(=C\c2ccc3c(c2)OCO3)C(=O)Nc2nc3ccccc3s2)cc1OC	95.7% (inactive)
O=C(/C=C\c1ccc2c(c1)OCO2)/C=C/c1ccc2c(c1)OCO2	17% (inactive)
COC(=O)[C@]12CC[C@@H](C)[C@H](C)[C@@H]1C1=CC[C@@H]3[C@@]4(C)C[C@@H](OC(C)=O)[C@H](O)[C@@](C)(COC(C)=O)[C@@H]4[C@H](O)C[C@@]3(C)[C@]1(C)CC2	-81.7% (active)
CN(C)c1ccc(-c2ccc(-c3ccc(C(=N)N)c(F)c3)s2)cc1	-95.4% (active)
Nc1c(C(=O)Nc2cccc(Br)c2)sc2nc3c(cc12)C(=O)CCC3	-53.3% (active)
Cc1ccc(-c2nn(Cc3cn(-c4cc(C)nc5ccccc45)nn3)c3ncnc(N)c23)cc1	50.2% (inactive)
NC(N)=N/N=C/c1ccc(-c2ccc(-c3ccc(Cl)cn3)s2)cc1	98.5% (inactive)

SMILES	growth
COC(=O)C(N)CSC(c1ccccc1)(c1ccccc1)c1ccccc1 (stereo not given)	-58.7% (active)
Nc1c2c(nc3ccc(Br)cc13)CC(c1ccccc1)CC2=O (stereo not given)	-43.4% (active)
COc1cccc(-c2nn(-c3ccccc3)cc2-c2ccnc(NCCCNS(=O)(=O)c3ccc(C(F)(F)F)cc3)c2)c1	27.1% (inactive)
Cn1c2ccccc2c2c3c(c4c5cccnc5[nH]c4c21)C(=O)N(O)C3=O	64.3% (inactive)
C#CCC(C)(O)/C=C/C1=C(C)CCCC1(C)C (stereo not given)	103% (inactive)
N=c1ccc2nc3c(cc(N)c4ccccc43)oc-2c1	-86.1% (active)
CCN(CC)CCCCCNc1cc(OC(=O)c2ccccc2)cc2cccnc12	53.6% (inactive)
Cc1ccc(N(CC(=O)Nc2ccc(S(=O)(=O)NC3CCN(C)CC3)cc2)S(=O)(=O)c2ccc(Cl)cc2)cc1	-44.3% (active)
O=C(Nc1ccc(/C=C2\SC(=O)N(Cc3ccc(OC(F)(F)F)cc3)C2=O)cc1)c1ccc(Cl)c([N+](=O)[O-])c1	99.6% (inactive)
C[C@@H]1CCCCCCCCC[C@H](O)C(=O)C[C@@H](SC[C@@H](O)C(=O)O)C(=O)O1	103% (inactive)
CCNCCCn1c2c(c3ccc([N+](=O)[O-])cc3c1=O)C(=O)c1cc(OC)cnc1-2	-54.4% (active)
CC(=O)O[C@@H]1CCN2C(=O)N(C)c3ccccc3[C@@H]2C1	107% (inactive)
CN(C)c1cccc2[nH]c(-c3[nH]ncc3Nc3ccnc(N)n3)nc12	-90% (active)
N#CC1=C(N)Oc2ccc3ccccc3c2C1c1ccccc1 (stereo not given)	-21.6% (active)
CC(=O)c1c(C)[nH]c(-c2nc3ccc(N4CCN(C)CC4)cc3[nH]2)c1-c1ccc(N(C)C)cc1	27.1% (inactive)
O=C1/C(=C\c2ccco2)SC(=S)N1CCc1ccc(O)cc1	93.7% (inactive)
COc1cc(C(=O)/C=C/c2cc(-c3ccc4c(c3)OCO4)n[nH]2)cc(OC)c1OC	40% (inactive)
CC(=O)n1c(/C(C#N)=C/c2ccc(N(C)C)cc2)cc2ccccc21	2.22% (active)
COc1ccc2c(c1)c1nc3cc(C)c(C)cc3nc1n2CCN(C)C	18.1% (inactive)
COc1cc2c(cc1-c1c(C)noc1C)ncc1nc(C3CCCCC3)n([C@@H](C)COC(F)F)c12	28.2% (inactive)
